According to PubChem BioAssay (NCATS):
Inconclusive results are not listed. Activity calls are given as the source filed them. Calls follow the shape of the dose curve; as a rule, active = well fitted curve in the direction sought with a large enough effect; inconclusive = small, poorly fitted or top-dose-only effect, or another doubt; inactive = no such curve, though single readings can be large; an effect the other way counts as inactive or inconclusive.

Assays:
[1] = qHTS for ATAD5 Antagonist screened against the NCATS CANVASS Library (AID 1347370);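 also: HEK293T cells carrying an ATAD5 luciferase reporter co-treated with 10 µM 5-fluorouridine; series mostly up to about 46 µM; nearly all actives have a fitted effect of over 65% in size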
Procedure, shortened: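 Compounds (11-point) co-dosed with 10 µM 5-FUrd for 16 h at 37 °C onto HEK293T-ATAD5 luciferase reporter cells. Viability measured by CellTiter-Fluor fluorescence, then ATAD5 reporter signal by luminescence.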

[2] = J3T Cancer Cell Toxicity qHTS against the NCATS CANVASS Library (AID 1347371);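 also: J3T is a canine glioma cancer cell line seeded at 500 cells per well; series mostly up to about 46 µM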
Procedure, shortened: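 Cytotoxicity read as CellTiterGlo ATP luminescence after 72 h incubation (37C, 5% CO2) of J3T canine glioma cells (500/well) with an 11-point compound series.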

[3] = molecular target: Nuclear receptor subfamily 1 group I member 3 (Homo sapiens) (UniProt Q14994); assay: qHTS for Constitutive Androstane Receptor (CAR) Antagonist screened against the NCATS CANVASS Library (AID 1347372);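 also: cells stimulated with 50 nM CITCO agonist so inhibition reflects antagonism; series mostly up to about 46 µM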
Procedure, shortened: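 Antagonist mode: compound added alongside 50 nM CITCO to HepG2-hCAR-CYP2B6 reporter cells, 24hr at 37C. Viability by CellTiter-Fluor fluorescence, then CAR-driven luciferase by ONE-Glo luminescence.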

[4] = molecular target: Nuclear receptor subfamily 1 group I member 3 (Homo sapiens) (UniProt Q14994); assay: qHTS for Constitutive Androstane Receptor (CAR) Agonist screened against the NCATS CANVASS Library (AID 1347373);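 also: every well also contained 1.5 µM PK11195 alongside the test compound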
Procedure, shortened: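 Agonist mode with 1.5uM PK11195 present: compounds for 24hr on HepG2-hCAR-CYP2B6 cells. CellTiter-Fluor fluorescence (ex 405, em 540 nm) gives viability; ONE-Glo luminescence reports CAR activation.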

[5] = qHTS for Hypoxia signaling pathway (HIF-1) antagonists against the NCATS CANVASS Library (AID 1347374);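 also: HRE-bla ME-180 cells stimulated with cobalt chloride to stabilize HIF-1alpha; series mostly up to about 38 µM; nearly all actives have a fitted effect of over 60% in size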
Excerpt: Natural products and their derivatives continue to be wellsprings of nascent therapeutic potential. However, many laboratories have limited resources for biological evaluation, leaving their previously isolated or synthesized compounds largely or completely untested. To address this issue, the Canvass library of natural products was assembled (https://tripod.nih.gov/canvass), in collaboration with academic and industry researchers, for quantitative high-throughput screening (qHTS) across a diverse set of cell-based and biochemical assays. […] We collected pure natural products to circumvent deconvolution and structure elucidation due to time and resource limitations. The library was formatted into 1536-well plates and evaluated in 50 qHTS (in an 11-pnt concentration series) bioassays with broad scope of disease-relevant mechanisms. The resulting data set from 50 different assays was then systematically analyzed to identify overall trends and specific natural products with interesting biological activities. […] The compounds were also tested for auto fluorescence that may interfere with the biological target readout resulting in potential false positives and/or negatives. […]
HIF-1 antagonist assay protocol: 1. […] The fluorescence intensity was obtained using the EnVision (PerkinElmer, Shelton, CT) plate reader using a 405 nm excitation, and 460 and 530 nm emission filters. […]

[6] = qHTS for Hypoxia signaling pathway (HIF-1) agonists against the NCATS CANVASS Library (AID 1347375)
Excerpt: Natural products and their derivatives continue to be wellsprings of nascent therapeutic potential. However, many laboratories have limited resources for biological evaluation, leaving their previously isolated or synthesized compounds largely or completely untested. To address this issue, the Canvass library of natural products was assembled (https://tripod.nih.gov/canvass), in collaboration with academic and industry researchers, for quantitative high-throughput screening (qHTS) across a diverse set of cell-based and biochemical assays. The pure (>85% purity by liquid chromatography/mass spectrometry [LC/MS]) Canvass library of 346 natural products were submitted by 45 academic laboratories and companies around the world. We collected pure natural products to circumvent deconvolution and structure elucidation due to time and resource limitations. The library was formatted into 1536-well plates and evaluated in 50 qHTS (in an 11-pnt concentration series) bioassays with broad scope of disease-relevant mechanisms. The resulting data set from 50 different assays was then systematically analyzed to identify overall trends and specific natural products with interesting biological activities. […] The compounds were also tested for auto fluorescence that may interfere with the biological target readout resulting in potential false positives and/or negatives. […]

[7] = 10-beta competent E. coli microbial cell viability qHTS against the NCATS CANVASS Library (AID 1347376); also: series mostly up to about 46 µM
Procedure, shortened: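 Read-out: BacTiter-Glo ATP luminescence, taken 20 min after reagent addition. Beforehand, 10-beta competent E. coli at 0.2 OD had been incubated overnight at 37C with compounds at 11 concentrations.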

[8] = DH5-alpha competent E. coli microbial cell viability qHTS against the NCATS CANVASS Library (AID 1347377); details: outcome: dose series up to 46.1 µM
Procedure, shortened: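 Bacterial viability as ATP-dependent luminescence (BacTiter-Glo), read after overnight 37 °C exposure of DH5-alpha competent E. coli to compounds in 11-point titration.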

[9] = qHTS for H2AX Agonists against the NCATS CANVASS Library (AID 1347378);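 also: phospho-H2AX S139 level in CHO-K1 lysates by TR-FRET emission ratio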
Excerpt: Natural products and their derivatives continue to be wellsprings of nascent therapeutic potential. However, many laboratories have limited resources for biological evaluation, leaving their previously isolated or synthesized compounds largely or completely untested. To address this issue, the Canvass library of natural products was assembled (https://tripod.nih.gov/canvass), in collaboration with academic and industry researchers, for quantitative high-throughput screening (qHTS) across a diverse set of cell-based and biochemical assays. The pure (>85% purity by liquid chromatography/mass spectrometry [LC/MS]) Canvass library of 346 natural products were submitted by 45 academic laboratories and companies around the world. We collected pure natural products to circumvent deconvolution and structure elucidation due to time and resource limitations. The library was formatted into 1536-well plates and evaluated in 50 qHTS (in an 11-pnt concentration series) bioassays with broad scope of disease-relevant mechanisms. The resulting data set from 50 different assays was then systematically analyzed to identify overall trends and specific natural products with interesting biological activities. […] It is based on time resolved fluorescence resonance energy transfer (TR-FRET). […] The results were expressed as the ratio of 665/615 nm emissions. […]

[10] = qHTS for Inflammasome Signaling Inhibitors: IL-1-beta AlphaLISA screen against the NCATS CANVASS Library (AID 1347379); details: outcome: dose series up to 57.5 µM;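 also: human THP-1 cells primed with LPS then triggered with ATP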
Procedure, shortened: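 Secreted IL-1B from human THP-1 cells quantified by AlphaLISA 16 hr after compound addition (final up to 57.5 uM). A 1 hr compound pretreatment preceded inflammasome activation with 250 ng/mL LPS plus 1.25 mM ATP (final).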

Measured: outcome

Sequence of Nuclear receptor subfamily 1 group I member 3 (Homo sapiens) (Q14994 whole entry, looked up): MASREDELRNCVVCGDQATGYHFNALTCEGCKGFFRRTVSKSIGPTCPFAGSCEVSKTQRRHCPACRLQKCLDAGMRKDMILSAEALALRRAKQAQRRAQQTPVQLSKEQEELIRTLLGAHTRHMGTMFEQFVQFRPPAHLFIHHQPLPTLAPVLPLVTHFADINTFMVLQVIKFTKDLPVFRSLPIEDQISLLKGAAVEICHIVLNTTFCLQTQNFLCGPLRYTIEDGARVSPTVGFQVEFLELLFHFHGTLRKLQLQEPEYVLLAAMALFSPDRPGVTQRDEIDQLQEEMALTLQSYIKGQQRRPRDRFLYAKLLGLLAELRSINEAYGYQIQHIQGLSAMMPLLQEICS

NCCc1c[nH]c2ccccc12
inactive: [1] | [2] | [3] | [4] | [5] | [6] | [7] | [8] | [9] | [10]

NCCc1c[nH]c2ccc(O)cc12
inactive: [1] | [2] | [3] | [4] | [5] | [6] | [7] | [8] | [9] | [10]
